# Laboratory results taken from PubChem BioAssay.
# Active and inactive are the calls of the source. Unless noted, the rule behind the calls is not given here.
# Experiments:
# [1] = tested on: Wnt5a (protein binding on small-molecule microarray); test: Wnt5a binders on small-molecule microarray, primary screen, biophysical, 635/667 nm fluorescence (AID 1142); details: 635 nm fluorescence, higher = more signal;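 note: fluorescence read at 667 nm with signal to noise per printed feature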
# [2] = cell viability in Huh7 cells, primary screen, cytotoxicity control for HCV replication inhibitor project, CellTiter-Glo luminescence, basal, 48 h (AID 1143); details: Huh7 HCV replicon, higher = more signal, called active from +8 up or from −8 down;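 note: Huh7 hepatoma cells carrying a hepatitis C replication reporter with no stimulus; test concentration not given here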
# [3] = P. aeruginosa biofilm formation inhibitors, primary screen, PAO1 strain, BacTiter-Glo luminescence, LB-PBS (AID 1144); details: 12 h, higher = more signal
# [4] = CREB reporter modulators without forskolin, primary screen, cell-based, PC12, CRE-LacZ reporter, unstimulated (AID 1145); details: no forskolin, luminescence, 4.5 h, higher = more signal, called active from +8 up or from −8 down
# [5] = CREB reporter modulators under forskolin, primary screen, cell-based, PC12, CRE-LacZ reporter, forskolin-stimulated (AID 1146); details: luminescence, 4.5 h, higher = more signal, called active from +8 up or from −8 down;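 note: PC12 cells with 6xCRE LacZ reporter stimulated by forskolin 10 µM; beta-galactosidase reporter signal reflecting CREB driven transcription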
# [6] = biological target: Streptavidin (Streptomyces avidinii) (UniProt P22629); test: streptavidin binders on small-molecule microarray, primary screen, artefact control for SMM compound annotation, biophysical, 635/667 nm fluorescence (AID 1147); details: streptavidin binding, higher = more signal;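 note: signal reflects streptavidin binding to arrayed compounds as a control protein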
# [7] = small-molecule binders of probe aInhba, primary screen, biochemical, small-molecule microarray, 635/667 nm fluorescence (AID 1148); details: higher = more signal;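 note: score merges 667nm spot fluorescence with signal-to-noise for antibody binding to printed compounds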
# Torsin-1A (Homo sapiens) [8] = biological target: Torsin-1A (Homo sapiens) (UniProt O14656); test: torsin A binders from cell lysate, primary screen, small-molecule microarray, wild-type, 635/667 nm (AID 1149); details: COS7 hTOR1A-WT lysate, 635 nm fluorescence, higher = more signal
# Torsin-1A (Homo sapiens) [9] = biological target: Torsin-1A (Homo sapiens) (UniProt O14656); test: small-molecule binders of mutant TOR1A in lysate, primary screen, cell lysate, small-molecule microarray, COS7 lysate, 635/667 nm fluorescence (AID 1150); details: COS7 hTOR1A mutant lysate, 635 nm fluorescence, higher = more signal;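 note: score pools 667 nm emission and signal to noise measuring lysate protein binding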
# [10] = tested on: Sonic hedgehog protein (Shh); test: small-molecule binders of Shh protein, primary screen, biochemical, small-molecule microarray, 635/667 nm fluorescence (AID 1151); details: small-molecule microarray binding, 635 nm fluorescence; higher = more signal;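 note: Shh protein binding to compounds spotted on small-molecule microarray slides; score combines spot fluorescence intensity with signal-to-noise across triplicate slides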
# [11] = E. coli DRC41 culture turbidity changes, primary screen, E. coli filamentation inducer project, strain DRC41, OD650, 48 h (AID 1152);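 note: E. coli MC1000 strain DRC41 lacking acrAB efflux pump and sulA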; details: E. coli DRC41 (acrAB sulA), higher = more signal, called active from +8 up or from −8 down
# [12] = small-molecule binders of probe aLefty1, primary screen, biochemical, small-molecule microarray, 635/667 nm fluorescence (AID 1153); details: higher = more signal;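 note: score merges spot fluorescence with signal-to-noise ratio from the scanned slide images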
# [13] = PSAC antagonists in infected red cells, primary screen, cell-based, P. falciparum Indochina, OD700, 1 h (AID 1154); details: P. falciparum Indochina infected RBC osmotic lysis, higher = more signal, called active from +8 up or from −8 down
# [14] = PSAC antagonists in infected red cells, primary screen, cell-based, P. falciparum Indochina, OD700, 2 h (AID 1155);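 note: lysis reports solute entry through the parasite surface anion channel PSAC; channel blockers reduce lysis of infected cells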; details: P. falciparum Indochina infected erythrocytes, osmotic lysis OD700; higher = more signal, called active from +8 up or from −8 down
# [15] = osmotic lysis modulators in infected erythrocytes, primary screen, PSAC antagonist project, cell-based, P. falciparum Indochina, OD700, 3 h (AID 1156); details: higher = more signal, called active from +8 up or from −8 down
# [16] = PSAC antagonists in infected red cells, primary screen, cell-based, P. falciparum Indochina, OD700, 18 h (AID 1157); details: P. falciparum Indochina infected erythrocytes, osmotic lysis OD700, 18 h; higher = more signal, called active from +8 up or from −8 down
# [17] = modulators of S6 phosphorylation in cells, primary screen, cell-based, A549, cytoblot, luminescence, serum-stimulated (AID 1158); details: A549 phospho-S6 cytoblot, 5 h, higher = more signal;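 note: serum-stimulated A549 lung adenocarcinoma cells; signal is phosphorylated S6 detected by cytoblot immunostaining with HRP secondary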
# [18] = biological target: NADPH oxidase 2 (Homo sapiens) (UniProt P04839); test: NOX2-dependent H2O2 signal modulators, primary screen, NOX inhibitor project, cell-based, HEK293-NOX2, PMA-stimulated, Amplex Red fluorescence (AID 1159); details: 45 min, higher = more signal, called active from +8 up or from −8 down; note: test concentration not given here
# [19] = biological target: NADPH oxidase 4 (Homo sapiens) (UniProt Q9NPH5); test: NOX4-dependent H2O2 signal modulators, primary screen, NOX inhibitor project, cell-based, HEK293-NOX4, tetracycline-induced, Amplex Red fluorescence (AID 1160); details: 45 min, higher = more signal, called active from +8 up or from −8 down
# [20] = biological target: NADPH oxidase 5 (Homo sapiens) (UniProt Q96PH1); test: NOX5-dependent H2O2 signal modulators, primary screen, NOX inhibitor project, cell-based, HEK293-NOX5, Amplex Red fluorescence (AID 1161); details: HEK293-NOX5, ionomycin, 45 min, higher = more signal
# NADPH oxidase 5 (Homo sapiens), sequence (Q96PH1 whole entry, looked up): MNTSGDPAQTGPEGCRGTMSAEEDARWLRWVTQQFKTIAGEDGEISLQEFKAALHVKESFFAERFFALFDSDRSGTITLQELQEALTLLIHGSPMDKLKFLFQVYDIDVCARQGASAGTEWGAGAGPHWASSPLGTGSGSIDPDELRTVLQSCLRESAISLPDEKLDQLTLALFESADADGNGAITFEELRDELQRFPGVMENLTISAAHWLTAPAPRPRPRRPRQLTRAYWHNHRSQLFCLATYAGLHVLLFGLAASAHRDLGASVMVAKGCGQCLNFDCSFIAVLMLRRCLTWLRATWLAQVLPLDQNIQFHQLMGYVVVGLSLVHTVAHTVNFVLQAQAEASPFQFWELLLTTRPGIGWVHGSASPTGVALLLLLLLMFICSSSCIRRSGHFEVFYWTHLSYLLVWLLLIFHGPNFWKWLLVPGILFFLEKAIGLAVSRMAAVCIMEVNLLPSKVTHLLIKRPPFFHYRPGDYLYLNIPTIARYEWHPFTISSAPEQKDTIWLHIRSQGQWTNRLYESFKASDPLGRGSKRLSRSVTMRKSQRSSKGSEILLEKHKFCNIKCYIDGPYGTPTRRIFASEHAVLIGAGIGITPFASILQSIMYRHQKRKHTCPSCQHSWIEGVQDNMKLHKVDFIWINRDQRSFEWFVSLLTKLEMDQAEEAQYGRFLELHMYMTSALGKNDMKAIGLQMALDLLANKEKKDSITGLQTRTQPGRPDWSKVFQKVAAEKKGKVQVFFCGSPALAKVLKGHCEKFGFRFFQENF
# Torsin-1A (Homo sapiens), sequence (O14656 whole entry, looked up): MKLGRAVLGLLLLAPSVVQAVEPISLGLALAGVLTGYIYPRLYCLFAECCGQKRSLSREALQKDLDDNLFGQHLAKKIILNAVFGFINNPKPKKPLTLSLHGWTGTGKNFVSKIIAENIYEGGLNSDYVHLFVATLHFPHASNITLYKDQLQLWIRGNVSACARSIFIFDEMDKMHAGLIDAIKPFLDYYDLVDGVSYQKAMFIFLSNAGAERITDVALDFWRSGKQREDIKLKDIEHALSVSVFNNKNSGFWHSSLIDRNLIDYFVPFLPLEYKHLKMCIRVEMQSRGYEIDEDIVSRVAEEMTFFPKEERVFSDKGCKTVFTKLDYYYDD
# NADPH oxidase 4 (Homo sapiens), sequence (Q9NPH5 whole entry, looked up): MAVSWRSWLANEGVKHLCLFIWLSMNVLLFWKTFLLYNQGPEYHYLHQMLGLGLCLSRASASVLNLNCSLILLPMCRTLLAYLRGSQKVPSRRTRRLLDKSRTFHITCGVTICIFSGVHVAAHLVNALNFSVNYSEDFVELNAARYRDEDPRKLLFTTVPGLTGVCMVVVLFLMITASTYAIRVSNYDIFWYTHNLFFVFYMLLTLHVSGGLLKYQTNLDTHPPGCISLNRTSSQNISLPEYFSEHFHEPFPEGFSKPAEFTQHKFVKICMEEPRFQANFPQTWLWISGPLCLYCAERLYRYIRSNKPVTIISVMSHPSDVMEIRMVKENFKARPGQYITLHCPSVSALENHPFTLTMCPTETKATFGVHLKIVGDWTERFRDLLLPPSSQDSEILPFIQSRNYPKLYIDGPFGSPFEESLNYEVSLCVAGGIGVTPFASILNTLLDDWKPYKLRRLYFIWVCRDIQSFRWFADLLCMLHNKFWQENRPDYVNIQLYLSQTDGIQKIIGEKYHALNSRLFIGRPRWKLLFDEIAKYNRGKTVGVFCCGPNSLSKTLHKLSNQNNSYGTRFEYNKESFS
# Streptavidin (Streptomyces avidinii), sequence (P22629 whole entry, looked up): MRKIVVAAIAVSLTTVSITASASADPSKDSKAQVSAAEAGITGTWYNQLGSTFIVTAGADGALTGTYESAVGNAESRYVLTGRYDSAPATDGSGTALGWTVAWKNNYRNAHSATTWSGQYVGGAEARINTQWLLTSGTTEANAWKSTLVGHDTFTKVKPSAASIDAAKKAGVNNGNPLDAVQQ
# NADPH oxidase 2 (Homo sapiens), sequence (P04839 whole entry, looked up): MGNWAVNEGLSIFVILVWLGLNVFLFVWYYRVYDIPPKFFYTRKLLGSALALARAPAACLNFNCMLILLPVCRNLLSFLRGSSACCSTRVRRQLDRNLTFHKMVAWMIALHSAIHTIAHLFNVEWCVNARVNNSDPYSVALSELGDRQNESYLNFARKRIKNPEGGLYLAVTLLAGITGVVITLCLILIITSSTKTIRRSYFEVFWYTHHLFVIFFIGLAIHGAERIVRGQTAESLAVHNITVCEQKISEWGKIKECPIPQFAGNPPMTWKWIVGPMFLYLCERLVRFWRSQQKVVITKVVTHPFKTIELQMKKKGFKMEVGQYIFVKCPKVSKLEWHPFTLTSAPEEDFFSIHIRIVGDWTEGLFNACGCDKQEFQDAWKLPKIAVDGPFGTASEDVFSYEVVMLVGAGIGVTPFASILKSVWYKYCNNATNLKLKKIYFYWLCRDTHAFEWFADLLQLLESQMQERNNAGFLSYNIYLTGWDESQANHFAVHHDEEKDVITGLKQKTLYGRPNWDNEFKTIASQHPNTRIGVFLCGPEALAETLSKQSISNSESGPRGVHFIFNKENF
SMILES,composite z-score [1],z-score [2],z-score [3],z-score [4],z-score [5],composite z-score [6],composite z-score [7],composite z-score (Torsin-1A (Homo sapiens) [8]),composite z-score (Torsin-1A (Homo sapiens) [9]),composite z-score [10],z-score [11],composite z-score [12],z-score [13],z-score [14],z-score [15],z-score [16],z-score [17],z-score [18],z-score [19],z-score [20]
CCOC(=O)C[C@H]1[C@H](OC(=O)c2ccc(C(=O)c3ccccc3)cc2)[C@@H](NC(=O)c2ccccc2)c2cc(OCCCO)ccc2N1C(=O)c1ccccc1,0.261,-0.622 (inactive),-0.948 (inactive),-0.346 (inactive),1.13 (inactive),0.512,0.0541,0.138,0.628,0.907,-0.402 (inactive),0.228,2.54 (inactive),0.218 (inactive),0.0495 (inactive),0.357 (inactive),-0.294,-0.613 (inactive),0.646 (inactive),0.0914
COC(=O)[C@@]1(Cc2ccccc2)[C@H]2c3cc(C(=O)N4CCCC4)n(Cc4c(CO)[nH]cc(C)c4=O)c3C[C@H]2CN1C(=O)c1ccccc1,0.652,0.0519 (inactive),-0.0914 (inactive),0.0109 (inactive),0.473 (inactive),1.01,-0.101,0.4,0.491,-0.547,-1.73 (inactive),-0.0971,0.315 (inactive),0.32 (inactive),1.27 (inactive),0.397 (inactive),-0.289,0.562 (inactive),-0.976 (inactive),-2.9
CCCCCCc1nc(-c2ccc(-c3ccc(Cl)c(Cl)c3)o2)c(C)c2c1[Si](C(C)C)(C(C)C)OC2,-0.412,-5.66 (inactive),-1.17 (inactive),0.236 (inactive),0.246 (inactive),0.0199,-0.0933,-0.782,0.0515,0.14,-0.369 (inactive),-0.198,1.88 (inactive),-0.712 (inactive),0.627 (inactive),-1.57 (inactive),1.7,-4.51 (inactive),-2.74 (inactive),-4.66
CC1CC/C=C\[C@H]2OC34C=CCN(Cn5nnc6ccccc65)C(=O)[C@H]3N(CCCCCO)C(=O)[C@@H]4C2C(=O)O1 (stereo not given in full),-0.613,-1.2 (inactive),-0.989 (inactive),0.0524 (inactive),-0.567 (inactive),-1.76,-0.176,-2.12,-1.12,-0.124,0.996 (inactive),-0.624,0.586 (inactive),0.253 (inactive),0.193 (inactive),0.626 (inactive),0.0478,0.664 (inactive),0.341 (inactive),1.68
C=CCC(OC(C)=O)[C@@H]1[C@@H](N(Cc2cc3ccccc3o2)C(=O)Cc2ccc(OC)cc2)c2cc(OCCCO)ccc2N1C(=O)c1ccc2ccccc2c1 (stereo not given in full),-0.252,-1.58 (inactive),-0.352 (inactive),1.41 (inactive),0.368 (inactive),-0.277,-0.0791,-0.748,-0.502,0.688,-0.829 (inactive),-0.0252,2.31 (inactive),-0.0382 (inactive),1.17 (inactive),-0.0343 (inactive),0.559,-1.16 (inactive),-1.26 (inactive),1.14
CC(C)CNC(=O)[C@@]1(Cc2ccccc2I)c2ccccc2C(=O)N(Cc2ccccc2C(F)(F)F)[C@H]1c1ccc(CO)cc1,-0.0971,0.0523 (inactive),0.0415 (inactive),-0.295 (inactive),1.04 (inactive),-0.198,-0.128,-0.177,-0.185,-0.197,0.0655 (inactive),-0.103,1.23 (inactive),0.161 (inactive),0.649 (inactive),0.525 (inactive),-0.146,0.285 (inactive),0.0405 (inactive),0.401
CC(C)NC(=O)[C@@]1(Cc2ccccc2I)c2ccccc2C(=O)N(Cc2ccccc2Cl)[C@H]1c1ccc(CO)cc1,0.361,-2.21 (inactive),0.5 (inactive),-0.464 (inactive),-0.0764 (inactive),0.746,-0.0557,0.214,0.891,1,-0.522 (inactive),0.223,10.7 (active),1.77 (inactive),0.614 (inactive),1.06 (inactive),0.026,0.284 (inactive),0.904 (inactive),0.774
CCC(CC)C(O)C1C=CC2C(=O)N(c3ccccc3)C(=O)C2N1Nc1ccccc1 (stereo not given),0.213,-0.125 (inactive),-1.63 (inactive),1.01 (inactive),-0.814 (inactive),1.21,0.948,-0.0952,0.423,0.494,0.878 (inactive),0.947,4.73 (inactive),0.696 (inactive),0.301 (inactive),0.95 (inactive),-0.709,-0.588 (inactive),-3.29 (inactive),-3.4
COc1ccc([Si](C)(C)[C@@H]2[C@@H](CCn3cc([C@H](O)c4ccccc4)nn3)O[C@]3(C(=O)N(Cc4cccc(N5CCC5=O)c4)c4ccccc43)[C@H]2C)cc1,-0.166,-2.43 (inactive),-1.1 (inactive),-0.272 (inactive),-0.144 (inactive),0.0185,-0.0477,0.423,0.0953,0.71,-0.811 (inactive),-0.144,10.4 (active),2.06 (inactive),0.538 (inactive),0.989 (inactive),0.135,0.702 (inactive),1.4 (inactive),2.32
CS(=O)(=O)CCOC(=O)C1=CC(CCCO)=CC(c2ccc(CN3CCCC3)cc2)N(Cc2cccc(OC(F)(F)F)c2)C=C1C(=O)OCCS(C)(=O)=O (stereo not given),0.531,-1.42 (inactive),4.41 (inactive),4.56 (inactive),-0.0478 (inactive),0.812,0.259,0.907,1.33,0.798,-0.804 (inactive),0.879,1.55 (inactive),0.942 (inactive),0.128 (inactive),0.577 (inactive),0.219,-0.302 (inactive),-0.764 (inactive),-0.504
